Structures are written as SMILES. Among all 340,000 compounds or so, about 2,100 (0.62%) were called active.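 The calls were made as follows: active = first-screen hits whose inhibition reached a set limit at any dose in the follow-up dose series; inconclusive = inhibition above the set first-screen limit but never retested; inactive = the rest.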 The list is a sample of the results. Entries with a potency or affinity are not part of this list.

This assay deals with Rac GTPase-activating protein 1 (Homo sapiens) (UniProt Q9H0H5). Description: MgcRacGAP GTPase-activating activity inhibitors, confirmation, biochemical, ADP Hunter fluorescence, primary and confirmatory (AID 624330).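 Also: fluorescence reports GDP produced by GAP-driven GTP hydrolysis.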 The settings on record: MgcRacGAP-stimulated Rac1 GTP hydrolysis, at 30 µM, stronger effect = higher value, GST-tagged Rac1 F28L mutant substrate.
Chain of Rac GTPase-activating protein 1 (Homo sapiens) (Q9H0H5 whole entry, looked up): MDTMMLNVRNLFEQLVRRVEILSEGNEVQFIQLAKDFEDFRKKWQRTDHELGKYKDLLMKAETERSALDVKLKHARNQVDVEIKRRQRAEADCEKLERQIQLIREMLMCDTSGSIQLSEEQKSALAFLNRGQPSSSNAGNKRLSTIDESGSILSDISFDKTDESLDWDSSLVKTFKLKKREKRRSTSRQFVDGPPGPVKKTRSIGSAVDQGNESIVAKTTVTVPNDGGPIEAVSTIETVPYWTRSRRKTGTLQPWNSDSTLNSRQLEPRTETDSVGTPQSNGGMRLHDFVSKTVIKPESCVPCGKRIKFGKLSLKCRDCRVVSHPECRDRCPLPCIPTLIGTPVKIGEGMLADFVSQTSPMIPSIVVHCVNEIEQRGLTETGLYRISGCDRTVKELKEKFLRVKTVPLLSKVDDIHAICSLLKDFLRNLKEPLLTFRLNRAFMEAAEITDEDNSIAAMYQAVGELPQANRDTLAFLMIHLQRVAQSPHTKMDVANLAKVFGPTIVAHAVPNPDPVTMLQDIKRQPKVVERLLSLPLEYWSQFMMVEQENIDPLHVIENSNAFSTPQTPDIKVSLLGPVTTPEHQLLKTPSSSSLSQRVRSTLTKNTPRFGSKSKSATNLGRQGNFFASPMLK
As for `Cc1cccc(C(C)Nc2ccc([N+](=O)[O-])cn2)c1` (configuration not stated), the inhibition (commonly the relative decrease from the control value, in per cent) was 1.95% (inactive). As to `COc1ccc(/C=C/C(=O)c2ccc(O)cc2)cc1`, the inhibition was 4.28% (inactive). As for `COC(=O)c1ccc(/C=C/C(=O)c2ccc(OC)cc2)cc1`, the figure is 4.33% (inactive); as for `CCn1cc(C(=O)N2CCN(c3ccc(OC)cc3)CC2)c2cc(OC)c(OC)cc2c1=O`, 18.7% (inactive); as for `CC(C)c1nnc(NC(=O)c2cccc(-n3cnnn3)c2)s1`, 10.5% (inactive). As for `Cc1ccc(C2=NN=C(NC(=O)CSc3nnc4c5ccccc5n(C)c4n3)SC2)cc1`, the figure is 28.8% (inactive); as for `Cc1cc(C)nc(SCC(=O)NC2=NN=C(c3ccc(Br)cc3)CS2)n1`, 27.2% (inactive).

Turning to `COc1ccc2nc(/C(C#N)=C\c3ccc(Oc4ccc([N+](=O)[O-])cn4)cc3)[nH]c2c1`, the inhibition is 5.92% (inactive). As for `Cc1cccc(N2C(=O)Cc3ccccc3C2=O)c1`, the figure is 8.26% (inactive).

For `Cc1ccc(C(c2nnnn2C2CCCC2)N2CCN(c3nc4ccccc4s3)CC2)cc1` (configuration not stated), the inhibition was 4.8% (inactive). On to `Cc1ccc(OCC(=O)N/N=C\c2cccn2C)c([N+](=O)[O-])c1`, for which the inhibition was 1.92% (inactive). As for `COc1ccc2nc3cc(Cl)ccc3c(Nc3cc(C(C)C)c(O)cc3C)c2c1`, the figure is 7.74% (inactive); as for `COc1ccc(N2CCN(Cc3nc4cc(Cl)ccc4c(=O)[nH]3)CC2)cc1`, 15.2% (inactive); as for `CCOc1ccc(N2C(=O)CC(Cc3cc(C)cc(C)c3)C2=O)cc1` (configuration not stated), 7.28% (inactive). Turning to `Cc1ccc(N=Nc2ccc(O)cc2)c(Br)c1`, the inhibition was 14.6% (inactive). In the case of `Cc1ccc(N=C(N)N=C(N)N)cc1`, the inhibition was 16.3% (inactive). Take `CC(=O)C1C(c2cccc(F)c2)c2c(n[nH]c2C)CC1(C)O` (configuration not stated): the inhibition was 9.67% (inactive). As for `CCC(=O)N1N=C(c2cccc(NS(C)(=O)=O)c2)CC1c1cccs1` (configuration not stated), the figure is 11.9% (inactive).

As to `COc1cc(NCc2ccccc2)c2ncn(Cc3ccccc3)c2c1`, the inhibition is 6.64% (inactive). As for `CCn1cc(C(=O)Nc2ccc(NC(=O)c3ccco3)cc2)c(=O)c2ccc(C)nc21`, the figure is 0.62% (inactive).

As for `Cc1cc(C(=O)CN2C(=O)NC3(CCCCC3)C2=O)c(C)n1Cc1ccc2c(c1)OCO2`, the inhibition was 0.78% (inactive). On to `Cc1[nH]n(-c2cccc([N+](=O)[O-])c2)c(=O)c1-c1ccccc1`, for which the inhibition was 8.04% (inactive). As for `S=c1[nH]cc(-c2ccccc2)n1-c1cccc(Cl)c1`, the figure is 6.88% (inactive); as for `Nc1c(-c2cccc(Cl)c2)cnn1-c1ccccc1`, 20.3% (inactive); as for `COc1c[nH]n(-c2ccccc2)c(=O)c1=O`, 5.24% (inactive). For the molecule `O=c1c(N=Nc2ccccc2)c[nH]n1-c1ccccc1`, the inhibition was -5.5% (inactive). Consider `Nc1c(-c2ccccc2)cnn1-c1cccc([N+](=O)[O-])c1`, for which the inhibition was 5.5% (inactive).

As to `COC(=O)c1ccsc1NC(=O)c1ccco1`, the inhibition was 6.38% (inactive). As for `COc1cc(C(=O)COC(=O)c2ccncc2)cc(OC)c1OC`, the figure is 4.46% (inactive); as for `Cc1cc(C(=O)C(=O)N(C)C)c(C)n1-c1ccc(Cl)c(Cl)c1`, 14.3% (inactive). Regarding `CC1CN(C(=O)c2ccc(NS(=O)(=O)c3cccc(Cl)c3)cc2)CC(C)O1` (configuration not stated), the inhibition is 5.38% (inactive).

For `NS(=O)(=O)c1ccc(N=Cc2c(O)n(-c3nccs3)c(=O)c3ccccc23)cc1`, the inhibition was 1.11% (inactive). Take `Cc1ccc(NC(=O)N/C=C/c2ccco2)c(C)c1`: the inhibition is 7.78% (inactive).

Turning to `CNC(=S)N1CCc2sccc2C1C` (configuration not stated), the inhibition was 9.43% (inactive). As for `N#Cc1c2ccc(OCC(=O)NCc3ccco3)cc2n2ccccc12`, the figure is 8.65% (inactive). As for `CCOC(=O)Cc1csc(NC(=O)/C=C/c2ccco2)n1`, the figure is 7.86% (inactive); as for `CN(C)c1nc2ccccc2c(N)c1-c1ccccc1`, 31% (inactive); as for `Nc1c2ccccc2nc2ccccc12`, 12.6% (inactive). As for `CC1(C)CC(NC(=O)C2CCC(=O)N(Cc3ccccc3F)C2)CC(C)(C)C1` (configuration not stated), the figure is 6.51% (inactive).

In the case of `Cc1cc(C)c(S(N)(=O)=O)c(C)c1-n1cnnn1`, the inhibition is 1.87% (inactive). For `Cc1cc(C)c(S(=O)(=O)NC(C)C)c(C)c1-n1cnnn1`, the inhibition was 4.49% (inactive). Turning to `COc1ccc(-c2nn(-c3ccccc3)cc2/C=N/NC(=S)NC(C)C)cc1OC`, the inhibition was 7.12% (inactive). As for `CCOC(=O)C1CCN(C(=O)c2cc(S(=O)(=O)N3CCCCC3)ccc2C)CC1`, the figure is -9.49% (inactive); as for `CC(C)c1nc(SCC(=O)Nc2ccc(N3CCOCC3)cc2)c2ccccc2n1`, 9.39% (inactive).

As to `CN(C)c1ccc(NC(=O)CSc2nc(C3CC3)nc3ccccc23)cc1`, the inhibition was -1.11% (inactive).

As to `COCCn1c(SCC(=O)c2ccc3c(c2)OCCO3)nnc1-c1ccco1`, the inhibition was 8.82% (inactive). As for `O=C1NC(=O)N(c2ccccc2)C1=O`, the figure is 10% (inactive).

Consider `O=C(O)COc1ccccc1/C=N/NC(=O)Cc1ccccc1`, for which the inhibition is 9.01% (inactive).

`CC(C)Cc1nc2sc3c(c2c(=O)n1N)CC(C)(C)OC3`: the inhibition was -0.31% (inactive).

On to `Oc1ccc(C[C@H]2CNC(=S)N2CC2CCCN2C[C@H](Cc2ccc(O)cc2)N2C[C@H](Cc3ccccc3)N(CCc3ccccc3)C2=S)cc1` (some centres not stated), for which the inhibition was 10.5% (inactive). As for `Cc1cc2c(cc1S(=O)(=O)N1CC(C)CC(C)C1)OCC(=O)N2` (configuration not stated), the figure is 1.63% (inactive); as for `COc1cccc(/C=C/C(=O)OC(C)C(=O)Nc2c(C)n(C)n(-c3ccccc3)c2=O)c1` (configuration not stated), 1.46% (inactive). For the molecule `COc1cc(/C=C/C(=O)OCC(=O)Nc2c(C)n(C)n(-c3ccccc3)c2=O)cc(OC)c1OC`, the inhibition was -6.63% (inactive). As for `COc1cc(/C=C/C(=O)OCC(=O)Nc2c(C)n(C)n(-c3ccccc3)c2=O)ccc1OCC#N`, the figure is 3.82% (inactive); as for `Cc1c(NC(=O)C(C)OC(=O)/C=C/c2ccccc2)c(=O)n(-c2ccccc2)n1C` (configuration not stated), 2.8% (inactive).

`CCCCCCn1c(CN2CCN(C)CC2)nc2c1c(=O)n(C)c(=O)n2C`: the inhibition was 0.38% (inactive). As to `CCOC(=O)Cc1csc(NC(=O)CSc2nc(N)c3c(C)c(C)sc3n2)n1`, the inhibition was -6.82% (inactive). As for `O=C(CSc1nc2ccccc2o1)NCC1CCCO1` (configuration not stated), the figure is 5.06% (inactive); as for `CCC(c1nnnn1Cc1ccc(OC)cc1)N1CCN(c2ccc(OC)cc2)CC1` (configuration not stated), 24.3% (inactive); as for `Cc1cc2oc(=O)cc(CSc3nc(N)cc(N)n3)c2cc1C(C)C`, 11.9% (inactive).

As to `N#Cc1ccc(N[C@@H]2CCN3C(=O)c4ccccc4[C@@H]3C[C@H]2O)cc1`, the inhibition was 4.35% (inactive).

For the molecule `O=C1c2ccccc2[C@@H]2C[C@@H](O)[C@H](Nc3ccccc3)CCN12`, the inhibition is 8.38% (inactive). On to `CCC1CCCCN1Cc1ccc(OC)c(C)c1` (configuration not stated), for which the inhibition was 14.3% (inactive). As for `Cc1ccc(S(=O)(=O)NCCS(=O)(=O)N2CCN(c3ccccc3)CC2)cc1`, the figure is -3.13% (inactive).

On to `N=C(N)SCc1ccc(O)c([N+](=O)[O-])c1`, for which the inhibition is 14.6% (inactive). `CC(C)(c1ccc(O)c([N+](=O)[O-])c1)c1ccc(O)c([N+](=O)[O-])c1`: the inhibition is 5% (inactive). As to `CN(CC(=O)Nc1ccc2c(c1)CCC2)CC(=O)Nc1ccccc1Br`, the inhibition is 3.47% (inactive). As for `CC(=O)Nc1cc2c(cc1Cl)-c1ccccc1C2`, the figure is 0.41% (inactive).

For the molecule `Nc1ccc2c(c1)Cc1cc(Cl)c(Cl)cc1-2`, the inhibition is 31.7% (inactive). As for `O=[N+]([O-])c1cc2c(cc1Br)-c1ccccc1C2`, the figure is 3.13% (inactive); as for `COc1cc(N)ccc1-c1cc2ccccc2oc1=O`, 3.42% (inactive). As for `Nc1ccc2c(c1)Cc1c(F)cccc1-2`, the figure is 19.7% (inactive). As for `COc1cc2c(cc1[N+](=O)[O-])-c1ccccc1C2`, the figure is -0.68% (inactive); as for `CC(=O)Nc1c(Cl)cc2c(c1Cl)Cc1cc(N)ccc1-2`, 2.49% (inactive); as for `Nc1ccc2c(c1)CCC2=O`, 1.82% (inactive). On to `O=C(CCc1nc2ccccc2s1)NCc1ccccc1F`, for which the inhibition was 3.81% (inactive). Regarding `CCSC1=N/C(=C\c2ccccc2)C(=O)N1`, the inhibition is 7.65% (inactive).

As for `C/C(=N/NC(=O)C1CC1(c1ccccc1)c1ccccc1)c1ccco1` (configuration not stated), the inhibition is 10.7% (inactive). As for `COc1cc2cc(CN(Cc3cccnc3)C(=O)Nc3ccccc3)c(=O)[nH]c2cc1OC`, the figure is 13.6% (inactive). As for `CCCCn1c(N)c(N(CCOC)C(=O)CCN2C(=O)C3CC=CCC3C2=O)c(=O)[nH]c1=O` (configuration not stated), the figure is 9.87% (inactive); as for `O=C(NCC(=O)N1CCCCCCC1)c1ccc(Cl)c(Cl)c1`, 16.3% (inactive); as for `CC(=O)Nc1ccc2c(c1Br)Cc1ccccc1-2`, 2.11% (inactive). As for `Nc1c(Cl)cc2c(c1Br)Cc1ccccc1-2`, the inhibition was 13.1% (inactive). `O=C(CN1CCCC1)NC(c1ccccc1)c1ccccc1`: the inhibition is 23.8% (inactive).

Take `CC1CN(CC(=O)NC(C)c2ccccc2)CC(C)O1` (configuration not stated): the inhibition is 10.1% (inactive). As for `O=C(CN1CCN(C(c2ccccc2)c2ccccc2)CC1)NCc1ccccc1`, the figure is 4.24% (inactive); as for `CC1Cc2ccccc2N1CC(=O)NC(c1ccccc1)c1ccccc1` (configuration not stated), -0.83% (inactive); as for `O=C(CN1CCCCCC1)NC(c1ccccc1)c1ccccc1`, 25.4% (inactive). For `COCCNC(=O)CN1CCN(C(c2ccccc2)c2ccccc2)CC1`, the inhibition is 25.6% (inactive).

Regarding `O=C(CN1CCN(Cc2ccccc2)CC1)Nc1ccc(Cl)cc1`, the inhibition is 10.4% (inactive). As for `Cc1ccc(NC(=O)CN2CCN(Cc3ccccc3)CC2)cc1F`, the figure is 6.45% (inactive); as for `CCN1CCN(C(=O)c2ccccc2Nc2ccc(SC(F)F)cc2)CC1`, 9.86% (inactive); as for `CCCCCC(=O)Nc1cccc(S(=O)(=O)NC2=NCCC2)c1`, 6% (inactive).

Turning to `O=C(NCc1ccccn1)c1ccc(NS(=O)(=O)c2cccc(Cl)c2)cc1`, the inhibition was 2.91% (inactive).

Consider `CC1CN(Cc2nc3c(c(=O)n(C)c(=O)n3C)n2CC(O)CO)CC(C)O1` (configuration not stated), for which the inhibition was 1.13% (inactive). As for `CC(NC(=O)C(C)N1CCN(Cc2ccccc2)CC1)c1ccccc1` (configuration not stated), the inhibition is 4.7% (inactive).

On to `CC(NC(=O)C(C)N1CCN(Cc2ccccc2)CC1)c1ccc(F)cc1` (configuration not stated), for which the inhibition is 4.63% (inactive).

The values are drawn from PubChem BioAssay AID624330 (Southern Research Specialized Biocontainment Screening …, 2012).
